Shown are actives, neighbours in structure and some others; about 8% of the full set was active somewhere.
KB-3-1 tox – kills parental KB-3-1 adenocarcinoma cells | KB-3-1 viability, CellTiter-Glo ATP luminescence, 72 h | actives 1.4% (n = 400,000) | Potency, µM (highest dose often 46.1 µM), usual class: cytotoxic; note: % is set by controls: 0 for no effect and ±100 for the full control effect; nearly all actives have a fitted effect of over 60% in size
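Multi-concentration cytotoxicity screen in KB-3-1 cells grown in DMEM lacking phenol red with 10% FBS. After 72 h at 37 °C with compound, ATP-dependent luminescence was recorded.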
SW480 rereplic – inducers of DNA re-replication in SW480 colon cancer cells. SW480 DNA re-replication, Hoechst DNA content imaging, 48 h. Potency, µM (series often up to 46.1 µM), for inactives: top-dose re-replication activation, usual class: activators. actives 1.8% (n = 340,000); note: % of control where 0% means no effect; nearly all actives have a fitted effect of over 55% in size
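Cells (250 per well) received 23 nL compound or DMSO by pin tool and were kept 48 hr at 37 C, 5% CO2. Nuclei were then stained with Hoechst for 40 min and scanned for DNA content.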
KB-V1 cytotox – KB-V1 MDR subline cytotoxicity | KB-V1 MDR cells viability, CellTiter-Glo, 72 h | actives 3.4% (n = 400,000) | AID 1347076 | Potency, µM (doses to about 46.1 µM), most hits filed as cytotoxic; note: % is set by controls: 0 for no effect and ±100 for the full control effect; nearly all actives have a fitted effect of over 60% in size
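Cytotoxicity via CellTiter-Glo luminescence after 72 h compound exposure at 37 degrees C. Cells: drug-selected KB-V1 line, DMEM phenol-red free plus 10% FBS. Compounds tested at multiple concentrations; normalized data fitted to concentration-effect curves.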
HT1080NT lethal – kills 2HG-producing HT-1080-NT fibrosarcoma cells; HT-1080-NT fibrosarcoma viability, CellTiter-Glo ATP luminescence, 48 h; Potency, µM (titrated, usually from 46.1 µM), for inactives: at the top dose activity, negative = less viability, usual class: cytotoxic; actives 1.6% (n = 360,000); AID 686970;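 note: NT is the 2HG producing partner of a matched IDH1 knockdown line; 0% = DMSO-treated cells and -100% = media-only wells without cells; nearly all actives have a fitted effect of over 55% in size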
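750 cells/well, RPMI + 5% FBS; 2 h settle, compound pin-transfer, 48 h at 37 degrees C. CellTiter-Glo 10 min RT, luminescence. Normalized to DMSO and media-only wells.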
HT1080 IDH1KD tx – HT-1080 IDH1 knockdown cell toxicity (counter line); HT-1080 IDH1 knockdown viability, ATP luminescence, 48 h; Potency, µM (doses to about 46.1 µM), inactives show at the top dose activity, negative = toxicity, usual class: cytotoxic; actives 2% (n = 360,000); AID 686971;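 note: 0% = DMSO wells and -100% = cell-free medium wells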
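HT-1080-IDH1KD cells (IDH1 knocked down), 750/well in RPMI with 5% FBS, treated with compound 48 h at 37 degrees C. Viability by CellTiter-Glo luminescence, normalised to DMSO and no-cell wells; concentration-response curves classed.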
MCF10A rereplic – induces DNA re-replication in MCF 10a normal breast cells | MCF 10A DNA re-replication, Hoechst nuclear intensity, 48 h | Potency, µM (series often up to 46.1 µM), for inactives: top-dose activity, positive = re-replication, usual class: activators | actives 2.9% (n = 350,000); note: % of control where 0% means no effect; nearly all actives have a fitted effect of over 50% in size
* hit, by the source's call; i = inactive; u = inconclusive; x = not tested or not shown; ! = not confirmed by another sample; [ ] = dose if it differs, or a comment. Calls come from the whole dose curve; as a rule, active = well fitted curve in the direction sought with a large enough effect; inconclusive = small, poorly fitted or top-dose-only effect, or another doubt; inactive = no such curve, though single readings can be large; an effect the other way counts as inactive or inconclusive. Potency is the fitted concentration of half-maximal effect.

SMILES	KB-3-1 tox	SW480 rereplic	KB-V1 cytotox	HT1080NT lethal	HT1080 IDH1KD tx	MCF10A rereplic
COc1ccc(OCCCC(=O)Nc2ccc(OC)c(S(=O)(=O)N3CCOCC3)c2)cc1	i	-27.6%	i	-2.4%	-2.6%	6.0%
CC1(C(=O)NS(=O)(=O)Cc2ccccc2)CCN1C(=O)C/C=C/c1ccccc1 (stereo unspecified)	i	x	i	14.6%	10.7%	x
CCC(=O)Nc1ccc(NC(=O)c2ccc3ccccc3c2)cc1	i	-5.0%	i	3.0%	12.9%	9.1%
COc1cccc(OCCCn2cc(/C=C3/C(=N)N4C=C(C)SC4=NC3=O)c3ccccc32)c1	i	6.7%	i	u	u	8.2µM*
COc1ccc(C=C(C(=O)c2ccccc2)C(=O)c2ccccc2)cc1	u	x	u	18.4µM*	u	x
COc1cccc(-c2cc(C(=O)Nc3cccnc3)c3ccccc3n2)c1	i	0.9%	u	-3.2%	-4.4%	15.8%
O=C(CN1C(=O)C2CCCCC2C1=O)Nc1ccc(S(=O)(=O)Nc2ncccn2)cc1 (stereo unspecified)	i	-6.7%	i	19.2%	15.9%	-1.0%
CCOC(=O)c1c(NC(=O)CSc2nnnn2-c2ccc3c(c2)OCCO3)sc(C)c1C	i	29.8%	u	0.0%	20.4%	18.4µM*
COc1ccc(-c2cc(C(=O)N/N=C/c3ccc(OC)c(COCC(F)(F)C(F)F)c3)c3ccccc3n2)c(OC)c1	i	17.4%	i	-1.8%	1.6%	23.1µM*
Cc1ccccc1CN1C(=O)c2ccccc2S1(=O)=O	i	-7.4%	i	0.0%	-5.1%	23.1µM*
O=C(Cc1csc(Nc2nc(=S)[nH]c3ccccc23)n1)NCc1ccc(Cl)cc1	i	u	i	-1.9%	-18.3%	16.4µM*
CC1CCCN(C(=O)CSc2nnc3ccccn23)C1 (stereo unspecified)	i	3.6%	i	1.4%	0.8%	1.8%
Cc1ccc(/C=N/NC(=O)CN2CCN(S(=O)(=O)c3ccc(Br)cc3)CC2)s1	i	-2.1%	u	4.4%	8.4%	3.2%
O=C(Cn1ncc2c3ccccc3n(Cc3ccccc3)c2c1=O)N1CCN(c2ncccn2)CC1	u	3.7%	5.17µM*	-7.0%	-24.4%	16.1%
COc1ccc(-n2ncc3c(NCc4ccco4)ncnc32)cc1	i	-3.8%	20.6µM*	-6.4%	6.8%	4.6%
Cc1ccc(S(=O)(=O)N(C)CCCC(=O)Nc2ccc(C)cc2C)cc1	i	u	20.6µM*	-1.6%	3.6%	2.4%
COc1ccc2nc(N)sc2c1	u	-11.7%	i	8.5%	12.7%	0.1%
COC(=O)c1ccccc1NC(=O)CN(C1CCCCC1)S(C)(=O)=O	i	-3.0%	i	-4.6%	-2.7%	0.3%
Clc1cccc(-c2ccc3ncnc(NCc4cccs4)c3c2)c1	i	-7.1%[9.22 µM]	i	x	x	u
Cc1ccc(S(=O)(=O)N2CCN(C(=O)c3ccccc3OCc3c(C)noc3C)CC2)cc1C	i	25.8%	i	-20.0%	-13.5%	-0.6%
COc1ccc2nc(NC(=O)c3ccc4ncsc4c3)sc2c1	i	u	i	u	u	14.6µM*
O=C(/C=C/c1ccc(Cl)cc1Cl)N(Cc1ccc(Cl)cc1)C1CCS(=O)(=O)C1 (stereo unspecified)	u	0.0%	5.8µM*	0.4%	-3.0%	u
COc1ccc(OC)c(NC(=O)Nc2cccc3ccccc23)c1	i	-1.7%	7.31µM*	1.7%	9.3%	u
O=C(NCC(c1cccs1)N1CCOCC1)c1cn(-c2ccccc2)nc1-c1ccc(Cl)cc1 (stereo unspecified)	u	u	7.31µM*	-15.9%	-29.4%	12.6%
COCCCNC(=S)N(CCO)Cc1cc2cc3c(cc2[nH]c1=O)OCCO3	u	-69.4%	i	0.6%	-3.5%	0.651µM*
SMILES	KB-3-1 tox	SW480 rereplic	KB-V1 cytotox	HT1080NT lethal	HT1080 IDH1KD tx	MCF10A rereplic
O=C(O)c1ccccc1C(=O)Nc1ccccc1	i	3.3%	i	10.1%	1.2%	0.7%
Cc1ccc(C(=O)N2CCCCCC2)cc1S(=O)(=O)Nc1ccccc1	i	-4.7%	u	3.6%	0.0%	2.1%
O=C(Cn1c(=O)n(CC2CCC(C(=O)NCCc3ccccc3)CC2)c(=O)c2ccccc21)Nc1ccccc1 (stereo unspecified)	i	x	i	x	x	x
CC(NC(=O)OC(C)(C)C)C(=O)Oc1cc2oc(=O)cc(-c3ccccc3)c2cc1Cl (stereo unspecified)	i	4.2%	i	0.8%	-1.2%	u
Cc1nnc(NC(=O)C2c3ccccc3Oc3ccccc32)s1	u	u	i	-21.9%	u	13µM*
Cc1ccc(/C=[N+](\[O-])c2ccc(N(C)C)cc2)c2nsnc12	i	u	i	20.6µM*	-1.3%	11.2µM*
COc1ccc(-c2nn(-c3ccccc3)cc2C(=O)NCC(c2cccs2)N2CCOCC2)cc1 (stereo unspecified)	i	0.4%	u	-17.9%	-23.8%	10.9%
NC(=S)Nc1cc2ccccc2c2ccccc12	i	-2.9%	i	-2.7%	-23.9%	2.1%
Cc1cccc2sc(NC(=O)C3CC3)nc12	i	1.2%	i	4.7%	3.7%	u
O=C(COC(=O)c1cccs1)Nc1ccccc1[N+](=O)[O-]	i	-28.6%	i	-9.7%	8.5%	-22.8%[9.22 µM]
Cc1ccc(N=Cc2c(O)n(C)c(=O)n(C)c2=O)nc1	i	27.5%	u	u	9.9%[9.24 µM]	17.3%
COc1ccccc1NC(=O)Cc1noc(CSc2nnc(C)n2C)n1	i	2.2%	i	8.3%	0.8%	0.651µM*
Cc1cccc(NC(=O)CN2CCN(C(=O)CNC(=O)c3ccc(-c4ccccc4)cc3)CC2)c1C	i	x	u	u	10.3µM*	x
COc1ccc(C(=O)C[n+]2ccc(N(C)C)cc2)cc1	5.17µM*	u	i	-9.0%	u	u
CCOc1c(C)cc(-c2ncccc2O)cc1C	u	14.1%	13µM*!	-1.3%	-20.2%	11.6%
CC(=O)c1ccc(N2C(=NC(=O)CCc3ccccc3)SC3CS(=O)(=O)CC32)cc1 (stereo unspecified)	i	u	i	-1.0%	-9.2%	-0.2%
O=C(Nc1ccc(N2CCCCC2)cc1)c1ccccn1	u	8.9%	u	9.2µM*	10.3µM*	u
Cc1ccc(CN(C(=O)COc2ccc(Cl)cc2)c2ccccn2)o1	i	x	i	x	x	x
CC(=O)c1ccc(NC(=O)C[n+]2ccc(N(C)C)cc2)cc1	u	1.1%	u	u	-1.5%	1.1%
COc1cccc(N=Nc2c(N)[nH][nH]c2=O)c1	i	-3.6%	18.4µM*	-11.2%	-2.4%	18.2%
COc1ccc(C(=O)NNC2=C(C(=O)C(F)(F)F)CCC2)cc1	u	u	u	-28.7%	u	u
